36 sequences from article PMC5700166 can be followed below.

The target of experiment [1] is T1, GST-Nv-NF-kB (Ser allele) (Nematostella vectensis, UniProt A7UNT2 2-411).
T1 sequence: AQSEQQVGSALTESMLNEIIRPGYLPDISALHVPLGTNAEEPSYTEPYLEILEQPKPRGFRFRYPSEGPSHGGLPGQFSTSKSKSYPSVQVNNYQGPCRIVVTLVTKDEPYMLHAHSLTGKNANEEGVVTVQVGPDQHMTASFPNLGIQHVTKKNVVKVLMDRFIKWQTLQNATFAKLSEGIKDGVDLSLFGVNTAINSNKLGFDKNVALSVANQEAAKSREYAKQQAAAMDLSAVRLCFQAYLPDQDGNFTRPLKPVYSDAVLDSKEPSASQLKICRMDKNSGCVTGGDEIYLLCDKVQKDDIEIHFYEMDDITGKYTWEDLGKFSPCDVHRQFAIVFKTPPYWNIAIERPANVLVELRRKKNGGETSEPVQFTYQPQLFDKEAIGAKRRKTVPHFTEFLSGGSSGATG
Description: protein-binding microarray (PBM); PBM: ~300 nM protein, 6 mM HEPES pH 7.8, 80 mM KCl, 0.5 mM EDTA, 0.5 mM EGTA, 6% glycerol, 35 ng/ul poly-dIdC, 1% milk, 1 h, room temperature; Ap Aiptasia and Nv Nematostella (sea anemones) / Co Capsaspora / Aq Amphimedon (sponge) / Dm Drosophila / Hu human; RHD is the Rel homology domain; high values mean tight binding. To be noted: dsDNA, one strand shown.

The target of a further experiment is GST-Hu-p50 (Homo sapiens, UniProt P19838 7-356). The experiment is described as above. To be noted: dsDNA, one strand shown.
Sequence of GST-Hu-p50 (P19838 7-356): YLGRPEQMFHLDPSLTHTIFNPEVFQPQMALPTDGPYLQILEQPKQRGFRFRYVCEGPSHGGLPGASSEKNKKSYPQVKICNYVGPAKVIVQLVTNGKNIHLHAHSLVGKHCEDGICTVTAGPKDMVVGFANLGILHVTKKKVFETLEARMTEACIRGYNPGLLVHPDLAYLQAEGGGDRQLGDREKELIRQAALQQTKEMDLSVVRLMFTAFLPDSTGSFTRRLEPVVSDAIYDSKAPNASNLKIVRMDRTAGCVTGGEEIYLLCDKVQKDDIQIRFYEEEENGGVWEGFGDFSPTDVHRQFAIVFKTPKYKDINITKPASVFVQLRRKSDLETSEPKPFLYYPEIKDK

For the sequence “CCGATTAACATCAATTTTTCCCATGATGTTAATCGGGTCTTGATTCGCTTGACGCTGCTG”, the binding signal in experiment [1] amounted to 5.77 z-score; with GST-Hu-p50, 3.53 z-score.

“CCGATTAACATCAGGGGATCCCATGATGTTAATCGGGTCTTGATTCGCTTGACGCTGCTG”: the binding signal in experiment [1] is 6.24 z-score; with GST-Hu-p50, 4.5 z-score. Take “CCGATTAACATCAAAAAAATTTCTGATGTTAATCGGGTCTTGATTCGCTTGACGCTGCTG”: the binding signal in experiment [1] came out at 1.35 z-score; with GST-Hu-p50, 1.66 z-score. In the case of “CCGATTAACATCAGGGGGGGTCATGATGTTAATCGGGTCTTGATTCGCTTGACGCTGCTG”, the binding signal in experiment [1] was found to be 1.92 z-score; with GST-Hu-p50, 3.32 z-score. For “CCGATTAACATCAGGGGATGGGATGATGTTAATCGGGTCTTGATTCGCTTGACGCTGCTG”, in that order: 4.39 z-score and 2.85 z-score.

Consider “CCGATTAACATCAGGGGACGCACTGATGTTAATCGGGTCTTGATTCGCTTGACGCTGCTG”, for which the results for the binding signal (in experiment [1]; with GST-Hu-p50) were 4.02 z-score and 4.28 z-score, respectively.

With “CCGATTAACATCACCCACTTCCCTGATGTTAATCGGGTCTTGATTCGCTTGACGCTGCTG”, the results for the binding signal (in experiment [1]; in the experiment with GST-Hu-p50) were 2.13 z-score and 1.86 z-score, respectively. The sequence “CCGATTAACATCAAATGTGGGAATGATGTTAATCGGGTCTTGATTCGCTTGACGCTGCTG” yielded a binding signal in experiment [1] of 1.31 z-score. On the same count and under the same terms, with “CCGATTAACATCAGGGAAACTTATGATGTTAATCGGGTCTTGATTCGCTTGACGCTGCTG” the figure was 6.07 z-score. “CCGATTAACATCAGGGATTCACCTGATGTTAATCGGGTCTTGATTCGCTTGACGCTGCTG”: the binding signal worked out at 4.26 z-score in experiment [1] and 4.55 z-score with GST-Hu-p50. As for “CCGATTAACATCAACAAAGTCCCTGATGTTAATCGGGTCTTGATTCGCTTGACGCTGCTG”, the binding signal in experiment [1] turned out to be 6.52 z-score; with GST-Hu-p50 it was 4.3 z-score. As to “CCGATTAACATCAGGGGGTAATATGATGTTAATCGGGTCTTGATTCGCTTGACGCTGCTG”, the binding signal was determined as 5.13 z-score in experiment [1] and 4.43 z-score with GST-Hu-p50. Taken in the same sequence, the figures for “CCGATTAACATCACGTGTTTCCCTGATGTTAATCGGGTCTTGATTCGCTTGACGCTGCTG” were 3.33 z-score and 1.11 z-score.

For the sequence “CCGATTAACATCAGGGAAAGGTATGATGTTAATCGGGTCTTGATTCGCTTGACGCTGCTG”, the figures for the binding signal (in experiment [1]; with GST-Hu-p50) were 3.34 z-score and 2.11 z-score, respectively. For “CCGATTAACATCAAATTCCCAAATGATGTTAATCGGGTCTTGATTCGCTTGACGCTGCTG”, in that order: 3.82 z-score and 3.01 z-score. Taken in the same sequence, the figures for “CCGATTAACATCAGAACTTCCCATGATGTTAATCGGGTCTTGATTCGCTTGACGCTGCTG” were 2.2 z-score and 1.47 z-score.

Consider “CCGATTAACATCAAATTCCCGTATGATGTTAATCGGGTCTTGATTCGCTTGACGCTGCTG”, for which the binding signal in experiment [1] is 4.51 z-score; in the experiment with GST-Hu-p50, 3.02 z-score. As for “CCGATTAACATCAGGATATTCCCTGATGTTAATCGGGTCTTGATTCGCTTGACGCTGCTG”, the binding signal in experiment [1] was 4.19 z-score; in the experiment with GST-Hu-p50, 3.1 z-score. As to “CCGATTAACATCAAGGAATTTCCTGATGTTAATCGGGTCTTGATTCGCTTGACGCTGCTG”, the results for the binding signal (in experiment [1]; in the experiment with GST-Hu-p50) were 1.22 z-score and 1.48 z-score, respectively.

For “CCGATTAACATCAGGGGGTTCACTGATGTTAATCGGGTCTTGATTCGCTTGACGCTGCTG”, the binding signal in experiment [1] was determined as 4.69 z-score. As for “CCGATTAACATCAGGAATATTCCTGATGTTAATCGGGTCTTGATTCGCTTGACGCTGCTG”, the binding signal turned out to be 1.09 z-score in experiment [1] and 1.36 z-score with GST-Hu-p50. For “CCGATTAACATCAAGGAATTACCTGATGTTAATCGGGTCTTGATTCGCTTGACGCTGCTG”, in that order: 4.05 z-score and 2.25 z-score. In the case of “CCGATTAACATCATCTCCCCCCATGATGTTAATCGGGTCTTGATTCGCTTGACGCTGCTG”, in experiment [1], the binding signal came to 3.69 z-score. Take “CCGATTAACATCAGGGGGTTAACTGATGTTAATCGGGTCTTGATTCGCTTGACGCTGCTG”: the binding signal in experiment [1] came out at 4.34 z-score; in the experiment with GST-Hu-p50, 4.57 z-score. In the case of “CCGATTAACATCAGGCTTCCCCCTGATGTTAATCGGGTCTTGATTCGCTTGACGCTGCTG”, the binding signal in experiment [1] is 6.08 z-score; with GST-Hu-p50 it was 5.25 z-score. Taken in the same sequence, the figures for “CCGATTAACATCATAATTCCCAATGATGTTAATCGGGTCTTGATTCGCTTGACGCTGCTG” were 3.07 z-score and 2.73 z-score. For “CCGATTAACATCAGAAGTTTCCCTGATGTTAATCGGGTCTTGATTCGCTTGACGCTGCTG”, in that order: 5.14 z-score and 4.43 z-score. In the case of “CCGATTAACATCAGGGTTTTCCATGATGTTAATCGGGTCTTGATTCGCTTGACGCTGCTG”, the binding signal worked out at 1.68 z-score in experiment [1] and 2.46 z-score with GST-Hu-p50. Take “CCGATTAACATCAAATTGGGAAATGATGTTAATCGGGTCTTGATTCGCTTGACGCTGCTG”: in experiment [1], the binding signal turned out to be 2.19 z-score. Turning to “CCGATTAACATCAATACACCCCCTGATGTTAATCGGGTCTTGATTCGCTTGACGCTGCTG”, the binding signal (in experiment [1]; in the experiment with GST-Hu-p50) was 4.34 z-score each time.

With “CCGATTAACATCAGGAATATACCTGATGTTAATCGGGTCTTGATTCGCTTGACGCTGCTG”, the binding signal was 1.48 z-score in experiment [1] and 1.06 z-score with GST-Hu-p50. In the case of “CCGATTAACATCAAAAAATCTCCTGATGTTAATCGGGTCTTGATTCGCTTGACGCTGCTG”, the binding signal in experiment [1] came to 1.5 z-score.

With “CCGATTAACATCAGGAAACTACCTGATGTTAATCGGGTCTTGATTCGCTTGACGCTGCTG”, the figures for the binding signal (in experiment [1]; with GST-Hu-p50) were 3.83 z-score and 3.87 z-score, respectively.

Regarding “CCGATTAACATCAGGACTTTACCTGATGTTAATCGGGTCTTGATTCGCTTGACGCTGCTG”, the results for the binding signal (in experiment [1]; with GST-Hu-p50) were 2.66 z-score and 2.67 z-score, respectively.

“CCGATTAACATCAGACAATTCCCTGATGTTAATCGGGTCTTGATTCGCTTGACGCTGCTG”: the binding signal in experiment [1] was 4.51 z-score; with GST-Hu-p50 it was 4.15 z-score. Regarding “CCGATTAACATCAGGAAAACCCATGATGTTAATCGGGTCTTGATTCGCTTGACGCTGCTG”, the binding signal is 1.48 z-score in experiment [1] and 2.32 z-score with GST-Hu-p50.
